The values that follow come from ChEMBL document CHEMBL4513216, “Probing the Open Global Health Chemical Diversity Library for Multistage-Active Starting Points for Next-Generation Antimalarials” (ACS Infect Dis, 2020).

Screen size: about 68,000 compounds; about 2,700 (4%) showed an effect of 50% or more. The entries come from a sample that favours strong results as a whole.

In this test the test system is Plasmodium berghei. In words: Screen against P. berghei liver stage (PbLuc), transformed with Luciferase, at 2uM. It counts as functional, HepG2. The following applies: tested at 2 uM.
Regarding `CS(=O)(=O)NCCN1CCSCC1c1ccc(Cl)cc1` (stereo not drawn), the INHIBITION is reported as 36.28%.
In the case of `CCOCCn1nc(C2CCNCC2)n(Cc2ccccc2)c1=O` it was 49.95%; in that of `Cc1ccc(C(C)N(C)Cc2nc3c(cnn3C)c(=O)[nH]2)cc1` (stereo not drawn), 28.65%.
In the case of `COc1ccc(CC(=O)N(C)c2cccnc2N(C)C)c(Cl)c1` it was 54.29%.
In the case of `O=C(CN1CCCC(c2noc(C3CC3)n2)C1)N1CCCC1` (stereo not drawn) it was 19.45%.
For `Cc1noc(C)c1CN1C(=O)[C@@H]2CC[C@H]1CN(Cc1cscn1)C2`, the INHIBITION is -55.91%.
On to `Cc1occc1C(=O)N1CCC2(CC1)C(c1cnn(C)c1)CC(=O)N2C` (stereo not drawn), for which the INHIBITION came to -41.72%.
The same measure for `COc1cc(CNC(=O)Nc2nnc(C(C)C)s2)ccc1O`: -33.43%; for `O=C1[C@H]2CN(Cc3ccccc3)C[C@H]2CN1c1cncnc1`: 37.15%; for `O=c1[nH]c(-c2ccc(F)cc2)nc2c1CCNC2`: 53.66%.
Take `O=C(NCc1ccccn1)[C@]12COC[C@H]1CN(Cc1ccsc1)C2`: the INHIBITION came out at 42.62%.
As to `CC(C(=O)Nc1ncccn1)N1CCC(n2ccnc2)CC1` (stereo not drawn), the INHIBITION came to 61.56%.
For the compound `O=C(NCC1CCOC1)c1csc(-c2cccc(Cl)c2)n1` (stereo not drawn), the INHIBITION amounted to 25.74%.
In the case of `CCn1c(CC2CCN(C(=O)C3CCOC3)CC2)nn(C)c1=O` (stereo not drawn) it was -47.18%; in that of `COCCCNC(=O)CN(C)C(C)c1nc(C(C)C)no1` (stereo not drawn), 60.79%; in that of `COc1cccc(CN2CCOC(c3cnccn3)C2)c1F` (stereo not drawn), 4.47%.
In the case of `COc1cc2cc(C(=O)NCC(=O)O)n(C)c2c(OC)c1OC` it was 16.47%; in that of `CN(C)C(=O)c1c[nH]nc1C1CCN(S(=O)(=O)c2cccc(Cl)c2)CC1`, 13.02%; in that of `N#Cc1ccc(C(=O)N2CCc3c(COCC4CC4)cncc3C2)cc1`, -20.87%.
In the case of `CN(C)CCOCc1cncc2c1CCN(Cc1ccccn1)C2` it was 56.21%.
In the case of `CC(=O)N(C)C1CCN(C(=O)NCC(C)Cc2cccs2)CC1` (stereo not drawn), the INHIBITION was 60.9%.
In the case of `O=C1CC(N2CCN(c3ccccc3O)CC2)C(=O)N1Cc1cccs1` (stereo not drawn), the INHIBITION is on record as 19.62%.
The same measure for `O=C(NCC(F)(F)F)C1CSCN1S(=O)(=O)c1ccccc1F` (stereo not drawn): 14.06%; for `CC(C)(O)CN1CCN(C(=O)c2cccn2Cc2ccccc2)CC1`: -36.56%; for `CN(Cc1ccncc1)C1COC2(CCN(Cc3ccccn3)CC2)C1` (stereo not drawn): 23.59%.
On to `O=C(Cc1c[nH]c2ccccc12)N1CCC(Nc2cccnn2)CC1`, for which the INHIBITION was -32.2%.
In the case of `COCc1noc(CCNC(=O)c2ccc(C3CCCO3)s2)n1` (stereo not drawn) it was -31.23%; in that of `Cc1cc(=O)n2ncnc2n1CC(O)c1cc(F)ccc1F` (stereo not drawn), 6.97%; in that of `O=C(NCC(F)(F)F)c1ccncc1`, 8.22%.
The same measure for `CS(=O)(=O)c1cncnc1C1CCCN(C(=O)Nc2ccc(F)cc2)C1` (stereo not drawn): -0.7%; for `CC(C)(CCS(C)(=O)=O)CNc1ccc2ccc(F)cc2n1`: 50.93%; for `CNS(=O)(=O)c1ccc(C(=O)NCc2ccnc(OC)c2)cc1`: 27.44%.
The same measure for `CC1c2ncc(CNC(=O)C3CC3)n2CCN1CC1CCC1` (stereo not drawn): 35.07%; for `CN(C)C(=O)CN1CCn2cc(Cn3cccn3)nc2C1`: 14.47%; for `Cc1ccc(CN2CC[C@H]3C[C@H](C(=O)N(C)C)O[C@H]3C2)cc1`: 22.5%.
Consider `CSc1ccc(C(=O)C2CCCN(C(=O)CCCn3cncn3)C2)cc1` (stereo not drawn), for which the INHIBITION was 49.98%.
The same measure for `Cc1cccnc1CNC(=O)CC1C(=O)NCCN1CC(C)(C)C` (stereo not drawn): -26.52%; for `O=C(c1ccc(Cl)cc1)N1CCC(N2CCCNC2=O)CC1`: 27.54%.
In the case of `O=C(N1CCCC1)N1CCc2c(CNc3ncccn3)cncc2C1` it was 34.98%.
The same measure for `O=S(=O)(Cc1ccccc1)NCC1CCCN(Cc2cccs2)C1` (stereo not drawn): 64.35%.
For `Cc1cccc(COc2ccc(C(C)NC(=O)CNC(N)=O)cc2)c1` (stereo not drawn), the INHIBITION is 32.26%.
In the case of `COC(=O)c1ccc(CN2CCC(c3n[nH]c(C)n3)CC2)s1` it was -54.89%.
The same measure for `CN(CCCNS(=O)(=O)N1CCC2(CC1)OCCO2)c1ccccc1`: 0.12%; for `CC(C)CC(=O)N1C[C@@H]2CCN(c3cnccn3)C[C@@H]2C1`: 20.51%; for `Cc1nccn1CCN(C)C(=O)C1CCN(C(=O)C2CCC2)CC1`: 20.45%.
The same measure for `Cc1ccc(CC(=O)N2CCCC(c3ccn[nH]3)C2)cn1` (stereo not drawn): -5.3%.
Consider `O=C1C(NS(=O)(=O)c2ccc(F)cc2)CCN1Cc1ccccc1` (stereo not drawn), for which the INHIBITION was 38.76%.
With `Cc1ccc(NC(=O)[C@H]2C[C@H](C(=O)O)CN(CC3CC3)C2)cn1`, the INHIBITION is listed as 38.15%.
In the case of `O=C(NCCn1ccnc1)N1CCN(Cc2cccnc2)CC1` it was 58.96%; in that of `CCc1[nH]n(C)c(=N)c1-c1ccc2c(c1)OCO2`, 37.53%; in that of `CCCOc1ccccc1CN[C@@H]1CCC[C@H]1Cc1cc(C)no1`, 3.28%.
The same measure for `CNc1cc(C2CCCN2C(=O)c2ccc(=O)[nH]n2)ccn1` (stereo not drawn): 51.88%.
In the case of `CC(C)C(=O)N(C)Cc1nc(N2CCCC2)ncc1-c1ccncc1` it was -6.41%.
Turning to `CCc1ccccc1OCC(=O)N1CCOCC1c1ncon1` (stereo not drawn), the INHIBITION came out at 53.58%.
The same measure for `CCOC(=O)CCNC(=O)c1cc(Cl)cc2cccnc12`: -14.21%; for `Cc1cc(C(=O)N2CCOC[C@H](Oc3cnccn3)C2)c(C(F)(F)F)o1`: 52.91%; for `OC(c1ccccn1)C1CCN(Cc2cc3n(n2)CCCNC3)CC1` (stereo not drawn): -29.69%.
The same measure for `COC(=O)[C@H]1C[C@@H](O)CCN1S(=O)(=O)c1cc(C)c(Cl)cc1C`: 26.51%; for `CC(O)CNC(=O)CCc1nc2ncccc2[nH]1` (stereo not drawn): 17.33%.
In the case of `O=C1CC2(CCSC2)C(=O)N1Cc1coc(-c2ccc(F)cc2)n1` (stereo not drawn) it was -12.34%; in that of `CC(C)[C@@H]1CN(C(=O)CN(C)Cc2ccc(F)cc2)C[C@H]1C(=O)O`, 72.49%; in that of `Cn1cc(C(=O)N2CCCC(c3cc(O)n(C)n3)C2)cn1` (stereo not drawn), 27.39%.
Regarding `COC(=O)c1ccc(N2CCN(C(=O)c3cnn(C)c3)C(C)C2)cc1` (stereo not drawn), the INHIBITION stood at 47.57%.
In the case of `CC(=O)NCCNC(=O)C1(N2CCCCC2)Cc2ccccc2C1` it was 10.91%.
Consider `CNS(=O)(=O)CCCN1CCCCCC1c1ccc(C)o1` (stereo not drawn), for which the INHIBITION is listed as 60.13%.
The same measure for `Cc1nn(C)c2cnn(Cc3ccc(C(=O)N4CCN(C)CC4)o3)c12`: 1.33%.
For the compound `CCc1ncnc2c1CCN(S(=O)(=O)c1ccccc1)CC2`, the INHIBITION is reported as 5.44%.
In the case of `C[C@@H]1CN(CC(C)(C)N2CCCCC2)CC[C@@]1(O)C1CC1` it was 12.62%.
